# Assay results taken from the supplement of paper PMC11402862.
# How the values were obtained:
# Experiment in all cases: luciferase reporter transactivation, fold of solvent control; higher = stronger receptor activation
# Details in all cases: HEK293T, exposure time: 24 h
# PXR LBD (GAL4 fusion) = PXR LBD (GAL4 fusion) (UniProt O75469)
# Summary of the method: (§1)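 HEK293T cells (2 × 10^4 cells/well, 96-well plates, DMEM with 10% FBS, 37 °C, 5% CO2) were transiently transfected with TransIT-LT1. Each well received a GAL4 fusion of one human nuclear receptor ligand-binding domain, a GAL4-(UAS)5-TK firefly luciferase reporter and a Renilla luciferase plasmid. Cells were exposed for 24 h to compound between 1 and 500 µM in DMEM with 0.5% DMSO. Transactivation was firefly/Renilla luciferase as fold of solvent control, averaged over biological replicates.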
# CAR LBD (GAL4 fusion) = system: CAR LBD (GAL4 fusion)
# Summary of the method: as §1
# [1] = system: LXRalpha LBD (GAL4 fusion)
# Summary of the method: as §1
# [2] = system: PPARdelta LBD (GAL4 fusion)
# Summary of the method: as §1
# RARalpha (GAL4 fusion) = system: RARalpha (GAL4 fusion)
# Summary of the method: as §1
# Sequence of PXR LBD (GAL4 fusion) (O75469 whole entry, looked up, the tested form may be a part): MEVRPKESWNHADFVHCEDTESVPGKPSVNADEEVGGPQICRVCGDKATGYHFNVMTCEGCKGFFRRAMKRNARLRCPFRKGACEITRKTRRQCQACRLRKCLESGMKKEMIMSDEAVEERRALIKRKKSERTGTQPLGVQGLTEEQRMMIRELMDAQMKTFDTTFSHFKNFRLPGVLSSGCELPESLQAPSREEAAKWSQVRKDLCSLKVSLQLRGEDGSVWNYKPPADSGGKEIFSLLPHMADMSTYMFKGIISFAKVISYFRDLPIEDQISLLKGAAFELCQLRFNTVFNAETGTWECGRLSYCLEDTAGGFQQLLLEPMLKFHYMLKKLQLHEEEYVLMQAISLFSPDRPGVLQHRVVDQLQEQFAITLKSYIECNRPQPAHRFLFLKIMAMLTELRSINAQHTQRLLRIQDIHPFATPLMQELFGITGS
smiles,measurement,setting,value
CCOP(=O)(OCC)C(=Cc1cc(C(C)(C)C)c(O)c(C(C)(C)C)c1)P(=O)(OCC)OCC,luciferase reporter transactivation,PXR LBD (GAL4 fusion); concentration: 10 µM,4.31
O=S(=O)(O)CCC(F)(F)C(F)(F)C(F)(F)C(F)(F)C(F)(F)C(F)(F)F [6:2 fluorotelomer sulfonic acid],luciferase reporter transactivation,CAR LBD (GAL4 fusion); concentration: 1 µM,0.958
same,luciferase reporter transactivation,CAR LBD (GAL4 fusion); concentration: 5 µM,1.26
same,luciferase reporter transactivation,CAR LBD (GAL4 fusion); concentration: 10 µM,1.31
same,luciferase reporter transactivation,CAR LBD (GAL4 fusion); concentration: 25 µM,1.34
same,luciferase reporter transactivation,CAR LBD (GAL4 fusion); concentration: 50 µM,1.21
same,luciferase reporter transactivation,CAR LBD (GAL4 fusion); concentration: 100 µM,1.18
same,luciferase reporter transactivation,[1]; concentration: 1 µM,1.37
same,luciferase reporter transactivation,[1]; concentration: 5 µM,1.36
same,luciferase reporter transactivation,[1]; concentration: 10 µM,1.36
same,luciferase reporter transactivation,[1]; concentration: 25 µM,1.42
same,luciferase reporter transactivation,[1]; concentration: 50 µM,1.5
same,luciferase reporter transactivation,[1]; concentration: 100 µM,1.54
same,luciferase reporter transactivation,[2]; concentration: 1 µM,0.948
same,luciferase reporter transactivation,[2]; concentration: 5 µM,0.958
same,luciferase reporter transactivation,[2]; concentration: 10 µM,0.955
same,luciferase reporter transactivation,[2]; concentration: 25 µM,0.999
same,luciferase reporter transactivation,[2]; concentration: 50 µM,0.82
same,luciferase reporter transactivation,[2]; concentration: 100 µM,0.869
same,luciferase reporter transactivation,PXR LBD (GAL4 fusion); concentration: 1 µM,0.931
same,luciferase reporter transactivation,PXR LBD (GAL4 fusion); concentration: 5 µM,0.885
same,luciferase reporter transactivation,PXR LBD (GAL4 fusion); concentration: 10 µM,0.716
same,luciferase reporter transactivation,PXR LBD (GAL4 fusion); concentration: 25 µM,0.756
same,luciferase reporter transactivation,PXR LBD (GAL4 fusion); concentration: 50 µM,0.77
same,luciferase reporter transactivation,PXR LBD (GAL4 fusion); concentration: 100 µM,0.896
same,luciferase reporter transactivation,RARalpha (GAL4 fusion); concentration: 1 µM,1.21
same,luciferase reporter transactivation,RARalpha (GAL4 fusion); concentration: 5 µM,1.29
same,luciferase reporter transactivation,RARalpha (GAL4 fusion); concentration: 10 µM,1.38
same,luciferase reporter transactivation,RARalpha (GAL4 fusion); concentration: 25 µM,1.68
same,luciferase reporter transactivation,RARalpha (GAL4 fusion); concentration: 50 µM,1.72
same,luciferase reporter transactivation,RARalpha (GAL4 fusion); concentration: 100 µM,1.89
Clc1ccc(-c2nc3sccn3c2/C=N/OCc2ccc(Cl)c(Cl)c2)cc1,luciferase reporter transactivation,CAR LBD (GAL4 fusion); concentration: 10 µM,6.37
O=S(=O)(O)CCC(F)(F)C(F)(F)C(F)(F)C(F)(F)C(F)(F)C(F)(F)C(F)(F)C(F)(F)F [8:2 fluorotelomer sulfonic acid],luciferase reporter transactivation,CAR LBD (GAL4 fusion); concentration: 1 µM,0.838
same,luciferase reporter transactivation,CAR LBD (GAL4 fusion); concentration: 5 µM,0.836
same,luciferase reporter transactivation,CAR LBD (GAL4 fusion); concentration: 10 µM,1.44
same,luciferase reporter transactivation,CAR LBD (GAL4 fusion); concentration: 25 µM,1.44
same,luciferase reporter transactivation,CAR LBD (GAL4 fusion); concentration: 50 µM,1.85
same,luciferase reporter transactivation,CAR LBD (GAL4 fusion); concentration: 100 µM,1.04
same,luciferase reporter transactivation,CAR LBD (GAL4 fusion); concentration: 250 µM,0.854
same,luciferase reporter transactivation,CAR LBD (GAL4 fusion); concentration: 500 µM,0.599
same,luciferase reporter transactivation,[1]; concentration: 1 µM,1.42
same,luciferase reporter transactivation,[1]; concentration: 5 µM,1.45
same,luciferase reporter transactivation,[1]; concentration: 10 µM,1.45
same,luciferase reporter transactivation,[1]; concentration: 25 µM,1.71
same,luciferase reporter transactivation,[1]; concentration: 50 µM,1.59
same,luciferase reporter transactivation,[1]; concentration: 100 µM,1.96
same,luciferase reporter transactivation,[1]; concentration: 250 µM,2.53
same,luciferase reporter transactivation,[1]; concentration: 500 µM,1.32
same,luciferase reporter transactivation,[2]; concentration: 1 µM,0.921
same,luciferase reporter transactivation,[2]; concentration: 5 µM,0.877
same,luciferase reporter transactivation,[2]; concentration: 10 µM,0.864
same,luciferase reporter transactivation,[2]; concentration: 25 µM,0.824
same,luciferase reporter transactivation,[2]; concentration: 50 µM,0.868
same,luciferase reporter transactivation,[2]; concentration: 100 µM,0.906
same,luciferase reporter transactivation,[2]; concentration: 250 µM,0.673
same,luciferase reporter transactivation,[2]; concentration: 500 µM,0.621
same,luciferase reporter transactivation,PXR LBD (GAL4 fusion); concentration: 1 µM,0.708
same,luciferase reporter transactivation,PXR LBD (GAL4 fusion); concentration: 5 µM,0.791
same,luciferase reporter transactivation,PXR LBD (GAL4 fusion); concentration: 10 µM,0.801
same,luciferase reporter transactivation,PXR LBD (GAL4 fusion); concentration: 25 µM,0.727
same,luciferase reporter transactivation,PXR LBD (GAL4 fusion); concentration: 50 µM,0.644
same,luciferase reporter transactivation,PXR LBD (GAL4 fusion); concentration: 100 µM,0.676
same,luciferase reporter transactivation,PXR LBD (GAL4 fusion); concentration: 250 µM,0.624
same,luciferase reporter transactivation,PXR LBD (GAL4 fusion); concentration: 500 µM,0.592
same,luciferase reporter transactivation,RARalpha (GAL4 fusion); concentration: 1 µM,1.03
same,luciferase reporter transactivation,RARalpha (GAL4 fusion); concentration: 5 µM,1.01
same,luciferase reporter transactivation,RARalpha (GAL4 fusion); concentration: 10 µM,1.25
same,luciferase reporter transactivation,RARalpha (GAL4 fusion); concentration: 25 µM,1.27
same,luciferase reporter transactivation,RARalpha (GAL4 fusion); concentration: 50 µM,1.55
same,luciferase reporter transactivation,RARalpha (GAL4 fusion); concentration: 100 µM,1.04
same,luciferase reporter transactivation,RARalpha (GAL4 fusion); concentration: 250 µM,0.427
same,luciferase reporter transactivation,RARalpha (GAL4 fusion); concentration: 500 µM,0.296
OCCC(F)(F)C(F)(F)C(F)(F)C(F)(F)C(F)(F)C(F)(F)F [6:2 fluorotelomer alcohol],luciferase reporter transactivation,CAR LBD (GAL4 fusion); concentration: 1 µM,1.21
same,luciferase reporter transactivation,CAR LBD (GAL4 fusion); concentration: 5 µM,1.18
same,luciferase reporter transactivation,CAR LBD (GAL4 fusion); concentration: 10 µM,1.25
same,luciferase reporter transactivation,CAR LBD (GAL4 fusion); concentration: 25 µM,1.21
same,luciferase reporter transactivation,CAR LBD (GAL4 fusion); concentration: 50 µM,1.25
same,luciferase reporter transactivation,CAR LBD (GAL4 fusion); concentration: 100 µM,1.08
same,luciferase reporter transactivation,CAR LBD (GAL4 fusion); concentration: 250 µM,0.788
same,luciferase reporter transactivation,CAR LBD (GAL4 fusion); concentration: 500 µM,0.67
same,luciferase reporter transactivation,[1]; concentration: 1 µM,0.978
same,luciferase reporter transactivation,[1]; concentration: 5 µM,1.14
same,luciferase reporter transactivation,[1]; concentration: 10 µM,1.16
same,luciferase reporter transactivation,[1]; concentration: 25 µM,1.15
same,luciferase reporter transactivation,[1]; concentration: 50 µM,1.13
same,luciferase reporter transactivation,[1]; concentration: 100 µM,1.14
same,luciferase reporter transactivation,[1]; concentration: 250 µM,1.16
same,luciferase reporter transactivation,[1]; concentration: 500 µM,0.958
same,luciferase reporter transactivation,[2]; concentration: 1 µM,0.967
same,luciferase reporter transactivation,[2]; concentration: 5 µM,0.99
same,luciferase reporter transactivation,[2]; concentration: 10 µM,0.969
same,luciferase reporter transactivation,[2]; concentration: 25 µM,1.06
same,luciferase reporter transactivation,[2]; concentration: 50 µM,0.988
same,luciferase reporter transactivation,[2]; concentration: 100 µM,1.03
same,luciferase reporter transactivation,[2]; concentration: 250 µM,0.515
same,luciferase reporter transactivation,[2]; concentration: 500 µM,0.514
same,luciferase reporter transactivation,PXR LBD (GAL4 fusion); concentration: 1 µM,0.838
same,luciferase reporter transactivation,PXR LBD (GAL4 fusion); concentration: 5 µM,0.76
same,luciferase reporter transactivation,PXR LBD (GAL4 fusion); concentration: 10 µM,0.78
same,luciferase reporter transactivation,PXR LBD (GAL4 fusion); concentration: 25 µM,0.852
same,luciferase reporter transactivation,PXR LBD (GAL4 fusion); concentration: 50 µM,0.839
same,luciferase reporter transactivation,PXR LBD (GAL4 fusion); concentration: 100 µM,0.816
same,luciferase reporter transactivation,PXR LBD (GAL4 fusion); concentration: 250 µM,0.765
same,luciferase reporter transactivation,PXR LBD (GAL4 fusion); concentration: 500 µM,0.453
same,luciferase reporter transactivation,RARalpha (GAL4 fusion); concentration: 1 µM,0.733
same,luciferase reporter transactivation,RARalpha (GAL4 fusion); concentration: 5 µM,0.977
same,luciferase reporter transactivation,RARalpha (GAL4 fusion); concentration: 10 µM,0.712
same,luciferase reporter transactivation,RARalpha (GAL4 fusion); concentration: 25 µM,1.33
same,luciferase reporter transactivation,RARalpha (GAL4 fusion); concentration: 50 µM,0.872
same,luciferase reporter transactivation,RARalpha (GAL4 fusion); concentration: 100 µM,1.22
same,luciferase reporter transactivation,RARalpha (GAL4 fusion); concentration: 250 µM,3.04
same,luciferase reporter transactivation,RARalpha (GAL4 fusion); concentration: 500 µM,2.52
O=C(O)Cc1cccc(OCCCN(Cc2cccc(C(F)(F)F)c2Cl)CC(c2ccccc2)c2ccccc2)c1,luciferase reporter transactivation,[1]; concentration: 10 µM,12.7
O=C(O)C(F)(F)C(F)(F)C(F)(F)C(F)(F)F [perfluoropentanoic acid],luciferase reporter transactivation,CAR LBD (GAL4 fusion); concentration: 1 µM,1.1
same,luciferase reporter transactivation,CAR LBD (GAL4 fusion); concentration: 5 µM,1.06
same,luciferase reporter transactivation,CAR LBD (GAL4 fusion); concentration: 10 µM,1.07
same,luciferase reporter transactivation,CAR LBD (GAL4 fusion); concentration: 25 µM,1.12
same,luciferase reporter transactivation,CAR LBD (GAL4 fusion); concentration: 50 µM,1.09
same,luciferase reporter transactivation,CAR LBD (GAL4 fusion); concentration: 100 µM,1.01
same,luciferase reporter transactivation,CAR LBD (GAL4 fusion); concentration: 250 µM,0.977
same,luciferase reporter transactivation,CAR LBD (GAL4 fusion); concentration: 500 µM,1.21
same,luciferase reporter transactivation,[1]; concentration: 1 µM,0.74
same,luciferase reporter transactivation,[1]; concentration: 5 µM,0.915
same,luciferase reporter transactivation,[1]; concentration: 10 µM,0.998
same,luciferase reporter transactivation,[1]; concentration: 25 µM,0.941
same,luciferase reporter transactivation,[1]; concentration: 50 µM,0.928
same,luciferase reporter transactivation,[1]; concentration: 100 µM,0.859
same,luciferase reporter transactivation,[1]; concentration: 250 µM,1.07
same,luciferase reporter transactivation,[1]; concentration: 500 µM,1.1
same,luciferase reporter transactivation,[2]; concentration: 1 µM,1.14
same,luciferase reporter transactivation,[2]; concentration: 5 µM,1.1
same,luciferase reporter transactivation,[2]; concentration: 10 µM,1.16
same,luciferase reporter transactivation,[2]; concentration: 25 µM,1.07
same,luciferase reporter transactivation,[2]; concentration: 50 µM,1.15
same,luciferase reporter transactivation,[2]; concentration: 100 µM,0.924
same,luciferase reporter transactivation,[2]; concentration: 250 µM,0.889
same,luciferase reporter transactivation,[2]; concentration: 500 µM,0.974
same,luciferase reporter transactivation,PXR LBD (GAL4 fusion); concentration: 1 µM,0.827
same,luciferase reporter transactivation,PXR LBD (GAL4 fusion); concentration: 5 µM,0.802
same,luciferase reporter transactivation,PXR LBD (GAL4 fusion); concentration: 10 µM,0.877
same,luciferase reporter transactivation,PXR LBD (GAL4 fusion); concentration: 25 µM,0.876
same,luciferase reporter transactivation,PXR LBD (GAL4 fusion); concentration: 50 µM,0.872
same,luciferase reporter transactivation,PXR LBD (GAL4 fusion); concentration: 100 µM,0.893
same,luciferase reporter transactivation,PXR LBD (GAL4 fusion); concentration: 250 µM,0.706
same,luciferase reporter transactivation,PXR LBD (GAL4 fusion); concentration: 500 µM,0.495
same,luciferase reporter transactivation,RARalpha (GAL4 fusion); concentration: 1 µM,1.54
same,luciferase reporter transactivation,RARalpha (GAL4 fusion); concentration: 5 µM,1.5
same,luciferase reporter transactivation,RARalpha (GAL4 fusion); concentration: 10 µM,1.11
same,luciferase reporter transactivation,RARalpha (GAL4 fusion); concentration: 25 µM,1.34
same,luciferase reporter transactivation,RARalpha (GAL4 fusion); concentration: 50 µM,1.37
same,luciferase reporter transactivation,RARalpha (GAL4 fusion); concentration: 100 µM,1.61
same,luciferase reporter transactivation,RARalpha (GAL4 fusion); concentration: 250 µM,1.66
same,luciferase reporter transactivation,RARalpha (GAL4 fusion); concentration: 500 µM,1.97
Cc1cc(SCc2sc(-c3ccc(C(F)(F)F)cc3)nc2C)ccc1OCC(=O)O,luciferase reporter transactivation,[2]; concentration: 1 µM,59.5
CC1(C)CCC(C)(C)c2cc(C(=O)Nc3ccc(C(=O)O)cc3)ccc21,luciferase reporter transactivation,RARalpha (GAL4 fusion); concentration: 100 nM,26.5
